Source: PubChem BioAssay (NCATS)
Inconclusive results are not listed. A call without a number means that no potency is given here. The source made the active and inactive calls. Unless noted, the call rests on the fitted dose curve; in most records, active means well fitted curve in the direction sought with a large enough effect; inconclusive means small, poorly fitted or top-dose-only effect, or another doubt; inactive means no such curve, though single readings can be large; an effect the other way counts as inactive or inconclusive.

Assays:
[1] = biological target: Cellular tumor antigen p53 (Homo sapiens) (UniProt P04637); experiment: Primary qHTS for small molecule compounds that upregulate eGFP-tagged delta133p53alpha (in C-terminal) cells. (AID 2060324); further: potency means the concentration at half of the fitted maximal effect
Chain of Cellular tumor antigen p53 (Homo sapiens) (P04637 whole entry, looked up): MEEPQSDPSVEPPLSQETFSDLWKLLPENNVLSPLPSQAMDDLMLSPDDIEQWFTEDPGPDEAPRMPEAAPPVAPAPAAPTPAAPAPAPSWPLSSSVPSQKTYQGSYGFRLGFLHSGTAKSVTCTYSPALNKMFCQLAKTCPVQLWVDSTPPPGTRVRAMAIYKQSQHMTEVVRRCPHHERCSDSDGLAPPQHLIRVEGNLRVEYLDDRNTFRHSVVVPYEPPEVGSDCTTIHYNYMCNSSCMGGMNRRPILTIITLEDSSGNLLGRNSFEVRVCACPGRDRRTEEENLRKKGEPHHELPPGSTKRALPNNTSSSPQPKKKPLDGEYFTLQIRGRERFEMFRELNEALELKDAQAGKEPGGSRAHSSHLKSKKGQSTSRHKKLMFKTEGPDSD
Procedure, shortened: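 Concentration-response screen: compounds titrated onto pre-induced NCI-H358 D133p53a-eGFP cells, incubated one day, fixed with 3.5% PFA. Per-cell GFP peak intensity was gated, then normalized against intraplate controls.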

[2] = biological target: Aldehyde dehydrogenase, mitochondrial (Homo sapiens) (UniProt P05091); experiment: qHTS for Inhibitors of the Aldehyde Dehydrogenase Family (ALDH2) Validation screens (AID 2061302; active means well fitted inhibition curve with a large enough effect; title and protocol of this record describe different tests)
[3] = biological target: Retinaldehyde dehydrogenase 3 (Homo sapiens) (UniProt P47895); experiment: qHTS for Inhibitors of the Aldehyde Dehydrogenase Family (ALDH1A3) Validation screen (AID 2061312); further: nearly all actives have a fitted effect of over 45% in size; further: potency means the concentration at half of the fitted maximal effect
[4] = BET inhibitor-based combinations targeting novel dependencies in MECOM-rearranged (r) AML: MV-4-11 cell line (AID 2202233); further: nearly all actives have a fitted effect of over 45% in size; further: potency means the concentration at half of the fitted maximal effect
Procedure, shortened: (§1)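 Cells at 500/well were exposed for 48 hr to MIPE v5.0 drugs as 11-point dose curves. Viability was read by CellTiter-Glo luminescence and normalized to DMSO and empty-well controls. Activity was expressed as AUC and per-cell-line Z-AUC.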

[5] = BET inhibitor-based combinations targeting novel dependencies in MECOM-rearranged (r) AML: HNT-34 cell line (AID 2202234); further: nearly all actives have a fitted effect of over 35% in size; further: potency means the concentration at half of the fitted maximal effect
Procedure, shortened: as §1

[6] = BET inhibitor-based combinations targeting novel dependencies in MECOM-rearranged (r) AML: UCSD-AML1 cell line (AID 2202235); further: nearly all actives have a fitted effect of over 40% in size; further: potency means the concentration at half of the fitted maximal effect
Procedure, shortened: as §1

[7] = BET inhibitor-based combinations targeting novel dependencies in MECOM-rearranged (r) AML: AML-191 cell line (AID 2202236; further: nearly all actives have a fitted effect of over 35% in size; further: potency means the concentration at half of the fitted maximal effect)
Procedure, shortened: (§2)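 AML cell lines seeded at 500 cells/well, treated with 11-point dose curves for 48 h. Viability by CellTiter-Glo luminescence, normalised to DMSO and empty wells; activity expressed as AUC and per-cell-line Z-transformed AUC.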

[8] = BET inhibitor-based combinations targeting novel dependencies in MECOM-rearranged (r) AML: AML-194 cell line (AID 2202237; further: nearly all actives have a fitted effect of over 40% in size; further: potency means the concentration at half of the fitted maximal effect)
Procedure, shortened: as §2

[9] = BET inhibitor-based combinations targeting novel dependencies in MECOM-rearranged (r) AML: SET-2 cell line (AID 2202231); conditions: SET-2 AML cells viability, CellTiter-Glo luminescence, 48 h; viability: active compounds read low, concentration not given here; further: potency means the concentration at half of the fitted maximal effect; nearly all actives have a fitted effect of over 35% in size
Procedure, shortened: as §2

[10] = BET inhibitor-based combinations targeting novel dependencies in MECOM-rearranged (r) AML: OCI-AML3 cell line (AID 2202232); conditions: Potency: OCI-AML3 viability; further: potency means the concentration at half of the fitted maximal effect; nearly all actives have a fitted effect of over 35% in size
Procedure, shortened: as §2

[11] = qHTS for Inhibitors of the Aldehyde Dehydrogenase Family (ALDH1A2, ALDH1A3, ALDH2, ALDH3A1) (AID 2061307); further: nearly all actives have a fitted effect of over 50% in size
[12] = biological target: Aldehyde dehydrogenase, mitochondrial (Homo sapiens) (UniProt P05091); experiment: qHTS for Inhibitors of the Aldehyde Dehydrogenase Family (ALDH2) Confirmatory screens (AID 2061303; active means well fitted inhibition curve with a large enough effect; title and protocol of this record describe different tests; further: nearly all actives have a fitted effect of over 45% in size; further: potency means the concentration at half of the fitted maximal effect)
[13] = biological target: Aldehyde dehydrogenase 1A1 (Homo sapiens) (UniProt P00352); experiment: qHTS for Inhibitors of the Aldehyde Dehydrogenase Family (ALDH1A1) Confirmatory screens (AID 2061316); further: nearly all actives have a fitted effect of over 65% in size; further: potency means the concentration at half of the fitted maximal effect
[14] = biological target: Aldehyde dehydrogenase, mitochondrial (Homo sapiens) (UniProt P05091); experiment: qHTS for Inhibitors of the Aldehyde Dehydrogenase Family (ALDH2) Primary screen (AID 2061308); further: nearly all actives have a fitted effect of over 55% in size; further: potency means the concentration at half of the fitted maximal effect
[15] = biological target: Retinaldehyde dehydrogenase 3 (Homo sapiens) (UniProt P47895); experiment: qHTS for Inhibitors of the Aldehyde Dehydrogenase Family (ALDH1A3) Primary screen (AID 2061315)
[16] = biological target: Retinaldehyde dehydrogenase 3 (Homo sapiens) (UniProt P47895); experiment: qHTS for Inhibitors of the Aldehyde Dehydrogenase Family (ALDH1A3) Confirmatory screens (AID 2061311); further: potency means the concentration at half of the fitted maximal effect; nearly all actives have a fitted effect of over 60% in size
[17] = biological target: Retinal dehydrogenase 2 (Homo sapiens) (UniProt O94788); experiment: qHTS for Inhibitors of the Aldehyde Dehydrogenase Family (ALDH1A2) Confirmation screens (AID 2061314); further: potency means the concentration at half of the fitted maximal effect; nearly all actives have a fitted effect of over 65% in size

Which Potency [1] does the source give for NC(N)=NOCCC(N)C(=O)O (stereo unspecified) here?
The Potency was “inactive”.

And the Potency [2]?
The Potency was “inactive”.

What about the Potency [3] of the same compound?
Its Potency is “inactive”.

Which results are given for CCC1(c2ccc(N)cc2)CCC(=O)NC1=O (stereo unspecified)?
Potency [2]: inactive; Potency [3]: inactive; Potency [4]: inactive; Potency [5]: inactive; Potency [6]: inactive; Potency [7]: inactive; Potency [8]: inactive

Which Potency [1] does the source give for CN1CCc2cccc(Cl)c2CC1 here?
The Potency was “inactive”.

And the Potency [2]?
Its Potency is “inactive”.

What about the Potency [3] of the same compound?
Its Potency is “inactive”.

What does the source list for N[C@@H](Cn1oc(=O)[nH]c1=O)C(=O)O?
Potency [1]: inactive; Potency [2]: inactive; Potency [3]: inactive

What does the source list for NN=C(N)N?
Potency [1]: inactive; Potency [2]: inactive; Potency [3]: inactive; Potency [4]: inactive; Potency [5]: inactive; Potency [6]: inactive; Potency [7]: inactive

What does the source list for C=C(C)[C@H]1Cc2c(ccc3c2O[C@@H]2COc4cc(OC)c(OC)cc4[C@@H]2C3=O)O1?
Potency [2]: inactive; Potency [9]: 1180 nM (active); Potency [10]: 332 nM (active); Potency [4]: 417 nM (active); Potency [5]: 833 nM (active); Potency [6]: 934 nM (active); Potency [7]: 934 nM (active); Potency [8]: 934 nM (active)

Which results are given for C=CCN1C[C@@H](C)N([C@H](c2ccc(C(=O)N(CC)CC)cc2)c2cccc(OC)c2)C[C@@H]1C?
Potency [1]: inactive; Potency [2]: inactive; Potency [3]: inactive

Which results are given for c1ccc(C2(c3ccccc3)CC2C2=NCCN2)cc1 (stereo unspecified)?
Potency [1]: inactive; Potency [2]: inactive; Potency [3]: inactive

Which Potency [2] does the source give for CC(Cc1ccc(O)cc1)NCC(O)c1cc(O)cc(O)c1 (stereo unspecified) here?
The Potency was “inactive”.

What about the Potency [3] of the same compound?
Its Potency is “inactive”.

With Cc1ncsc1CCCl as the compound, how does the Potency [2] read?
Its Potency is “inactive”.

With C=C(C)[C@H]1CN[C@H](C(=O)O)[C@H]1CC(=O)O as the compound, how does the Potency [2] read?
The Potency was “inactive”.

And the Potency [3]?
Its Potency is “inactive”.

With O=c1ccc2[nH]cc(C3=CCNCC3)c2[nH]1 as the compound, how does the Potency [1] read?
Its Potency is “inactive”.

What about the Potency [2] of the same compound?
The Potency was “inactive”.

And the Potency [11]?
Its Potency is “inactive”.

And the Potency [3]?
The Potency was 398 nM (active).

Which Potency [2] does the source give for CCCN1CCc2cc(O)cc3c2[C@H]1Cc1ccc(O)c(O)c1-3 here?
The Potency was “inactive”.

What does the source list for Cc1cccc(C)c1NC1=NCCCS1?
Potency [2]: inactive; Potency [3]: inactive

For CN(Cc1ccccc1)C[C@H]1CN2CC[C@H]1C[C@@H]2CNC(=O)c1ccc(C(F)(F)F)cc1, which Potency [12] is on record?
The Potency was “inactive”.

With NNC(N)=O as the compound, how does the Potency [2] read?
Its Potency is “inactive”.

With CC(=O)[C@H]1CCC2C3CC[C@H]4C[C@H](O)CC[C@]4(C)C3CC[C@@]21C (stereo partly specified) as the compound, how does the Potency [1] read?
The Potency was “inactive”.

What about the Potency [2] of the same compound?
The Potency was “inactive”.

And the Potency [3]?
The Potency was “inactive”.

Which Potency [1] does the source give for O=C1/C(=C/c2ccccc2)C[C@@]2(O)[C@H]3Cc4ccc(O)c5c4[C@@]2(CCN3CC2CC2)[C@H]1O5 here?
The Potency was 21300 nM (active).

What about the Potency [2] of the same compound?
Its Potency is “inactive”.

What about the Potency [3] of the same compound?
Its Potency is “inactive”.

With NCC(CC(=O)O)c1ccc(Cl)cc1 (stereo unspecified) as the compound, how does the Potency [2] read?
The Potency was “inactive”.

What about the Potency [3] of the same compound?
The Potency was “inactive”.

What does the source list for CCC1(C2=NCCN2)Cc2ccccc2O1 (stereo unspecified)?
Potency [2]: inactive; Potency [3]: inactive

For CCCCCCCCCCCCCC(=O)O[C@@H]1[C@@H](C)[C@@]2(O)[C@@H](C=C(CO)C[C@@]3(O)C(=O)C(C)=C[C@@H]23)C2C(C)(C)[C@@]21OC(C)=O (stereo partly specified), which Potency [1] is on record?
The Potency was “inactive”.

And the Potency [2]?
Its Potency is “inactive”.

And the Potency [3]?
The Potency was “inactive”.

For C[C@]12Cc3cn4c(nc3C=C1CCC1C2CC[C@@]2(C)[C@H]1CC[C@@]2(O)C#N)nc1ccccc14 (stereo partly specified), which Potency [1] is on record?
The Potency was 30100 nM (active).

And the Potency [2]?
Its Potency is “inactive”.

What about the Potency [13] of the same compound?
Its Potency is 12700 nM (active).

With O=C(O)Cc1cnc[nH]1 as the compound, how does the Potency [2] read?
Its Potency is “inactive”.

For C[N+](C)(C)CC(=O)O, which Potency [2] is on record?
The Potency was “inactive”.

For Cc1c2ccncc2c(C)c2c1[nH]c1ccccc12, which Potency [1] is on record?
The Potency was 30100 nM (active).

And the Potency [2]?
Its Potency is “inactive”.

What about the Potency [3] of the same compound?
The Potency was “inactive”.

With COC(=O)C1=CCCN(C)C1 as the compound, how does the Potency [2] read?
Its Potency is “inactive”.

What about the Potency [3] of the same compound?
The Potency was “inactive”.

What does the source list for C[C@@H]1O[C@@H](O[C@H]2C[C@@H](O)[C@]3(CO)[C@H]4[C@H](O)C[C@]5(C)[C@@H](C6=CC(=O)OC6)CC[C@]5(O)[C@@H]4CC[C@]3(O)C2)[C@H](O)[C@H](O)[C@H]1O?
Potency [2]: inactive; Potency [14]: inactive; Potency [3]: inactive; Potency [15]: inactive; Potency [9]: 74.2 nM (active); Potency [10]: 66.1 nM (active); Potency [4]: 118 nM (active); Potency [5]: 93.4 nM (active); Potency [6]: 83.3 nM (active); Potency [7]: 83.3 nM (active)

With COc1ccc2[nH]cc(CCN)c2c1 as the compound, how does the Potency [1] read?
The Potency was “inactive”.

What about the Potency [2] of the same compound?
The Potency was “inactive”.

And the Potency [3]?
Its Potency is “inactive”.

For N#Cc1nc(-c2cccc3ccccc23)oc1NCc1ccccc1, which Potency [11] is on record?
Its Potency is 2520 nM (active).

And the Potency [15]?
Its Potency is “inactive”.

What about the Potency [13] of the same compound?
The Potency was 7120 nM (active).

For CCOc1ccc(CCNC(=O)c2cc3ccncc3n2Cc2cccc(C)n2)cc1OCC, which Potency [11] is on record?
The Potency was “inactive”.

And the Potency [14]?
The Potency was “inactive”.

And the Potency [15]?
Its Potency is “inactive”.

What about the Potency [13] of the same compound?
Its Potency is “inactive”.

With C[C@@H]1O[C@@H](OC2CCC3(C=O)C(CCC4C3CCC3(C)C(C5=CC(=O)OC5)C(O)CC43O)C2)[C@H](O)[C@H](O)[C@H]1O[C@@H]1O[C@H](CO)[C@@H](O)[C@H](O)[C@H]1O (stereo partly specified) as the compound, how does the Potency [14] read?
The Potency was “inactive”.

For N#Cc1c(-c2ccc([N+](=O)[O-])o2)no[n+]1[O-], which Potency [12] is on record?
Its Potency is 2820 nM (active).

What about the Potency [11] of the same compound?
The Potency was 10100 nM (active).

What about the Potency [14] of the same compound?
Its Potency is 3160 nM (active).

And the Potency [16]?
The Potency was 7940 nM (active).

And the Potency [17]?
The Potency was 15800 nM (active).

And the Potency [13]?
The Potency was 2250 nM (active).
